# From PubChem BioAssay AID1566 (Sanford-Burnham Center for Chemical Genomics, 2009)
# “And” between values parts separate entries of the source, which are not always exact repeats. Equal values may be shown once. Out of some 290,000 compounds screened, about 1,800 (0.62%) were called active. Many of the other results were omitted from the sample, so actives are more common in it than they were. Unmarked numbers belong to inactive results. Cut-off read from the data, not from the text of the source: active = inhibition above about 50%; inactive = the rest.
# Experiment: inhibition of NOD2-driven NF-kB reporter – cell-based, luminescence, uHTS, HEK293 (AID 1566)
# Details: HEK293 NOD2/NF-kB luciferase reporter, at 4 µM, stronger effect = higher value
row,Compound,inhibition
1,O=C(Nc1ccc(N2CCOCC2)cc1)Nc1cnsn1,-3.9%
2,COc1ccc(NC(=O)c2cccc(N3C(=O)C4C5C=CC(C6CC56)C4C3=O)c2)cc1 (centres undefined),9.4%
3,O=C(NCC1CCCN(C(=O)NCc2ccccc2)C1)c1ccc2c(c1)OCO2 (centres undefined),-0.6%
4,CN(C)CCNC(=S)NC1CCCCC1,8.6%
5,O=C(Nc1nccs1)c1ccc(N2CCOCC2)c([N+](=O)[O-])c1,-39.7%
6,Cc1c(/C(O)=C2/C(=O)C(=O)N(CCN3CCOCC3)C2c2ccccn2)cnn1-c1ccccc1 (centres undefined),56.8% (active)
7,CCN(CC)CCNC(=O)c1cc(S(=O)(=O)N2CCc3ccccc32)cn1C,27.1%
8,O=C1OCCC1Sc1nnc(-c2cccnc2)n1-c1ccccc1F (centres undefined),13.6%
9,C=CCOc1ccc(/C=C2\C(=N)N3N=C(S(=O)(=O)CC)SC3=NC2=O)cc1OC,28.5%
10,O=C(Nc1cccc(S(=O)(=O)Nc2ccc(Cl)cc2)c1)c1ccc2c(c1)OCCO2,55.7% (active)
11,COC(=O)[C@H](C)NC(=O)NC1CCCc2ccccc21 (some centres undefined),3.2%
12,COc1ccc(-c2cnn3cc(-c4cccc(Cl)c4)cnc23)cc1,-3.7%
13,O=C(Nc1ccc(N2CCCC2)cc1)c1cc(Br)ccc1Cl,-11.7%
14,C#CC(=O)N(c1ccc(OC)cc1OC)C(C(=O)NC1CCCC1)c1cccs1 (centres undefined),62% (active)
15,Cc1ccc(C(=O)N2CCCC(Nc3ccc(C)c(C)c3)C2)c(=O)[nH]1 (centres undefined),9.6%
16,CC1Cc2ccccc2N1c1ncnc(N)c1[N+](=O)[O-] (centres undefined),82.8% (active)
17,COc1ccc(NS(=O)(=O)/C=C/c2ccccc2)cc1,17.1%
18,CCCOc1ccc(C(O)(CCC)CCN2CCCCC2)cc1 (centres undefined),3.4%
19,O=C(CNC(=O)C1COc2ccccc2O1)N/N=C/c1ccc(O)cc1O (centres undefined),8.2%
20,Nc1nc(N2CCCCC2)nc2ccccc12,-20.9%

row,Compound,inhibition
1,Nc1nonc1C(=O)N/N=C/c1ccc(-c2cccc([N+](=O)[O-])c2)o1,19.7%
2,Cc1ccccc1C(=O)N1CCN(C(c2ccccc2)c2ccccc2)CC1,46.9%
3,Cc1ccc(C(=O)O/N=C(/c2nonc2N)N(C)C)cc1,12.2%
4,COc1cc(C(O)P(=O)(OC2CCCCC2)c2ccc(N(C)C)cc2)cc(OC)c1OC (centres undefined),0.5%
5,NS(=O)(=O)c1ccc(NC(=O)COC(=O)CCc2ccc(S(=O)(=O)N3CCOCC3)cc2)cc1,-3%
6,CCOc1ccccc1N1CCN(C(=O)c2c(Cl)cnn2C)CC1,9.1%
7,COc1ccc(N2CCN(CC(=O)NCc3ccccc3)CC2)cc1,-7.3%
8,COC(=O)N/N=C/c1ccc([N+](=O)[O-])o1,-0.6%
9,O=C(NCCn1cccn1)c1ccc(OC2CCN(C(=O)C3CC3)CC2)cc1,-27.2%
10,Cc1noc(C)c1C(=O)N1CCC2(CC1)Oc1ccc(F)cc1C(=O)C21CC(c2ccc(Cl)cc2)=NO1 (centres undefined),13%
11,Oc1ccc(-c2nc3ccccc3s2)cc1,-198%
12,COCCn1c(C)cc(C(=O)COc2cccnc2[N+](=O)[O-])c1C,4.6%
13,COc1ccc(-n2c(-c3ccc(Br)cc3)c[n+]3c2CCc2ccccc2-3)cc1,31.4%
14,Cc1noc(C)c1COC(=O)COc1cccc2c1OC(C)(C)C2,6.1%
15,Cc1ccc(C2/C(=C(/O)c3cnn(-c4ccccc4)c3C)C(=O)C(=O)N2CCN2CCOCC2)o1 (centres undefined),-58.4%
16,CCN1CCN(Cc2ccc(NC(=O)c3ccc(C)c(NC(=O)C(=O)c4c[nH]c5ccccc45)c3)cc2C(F)(F)F)CC1,57% (active)
17,COc1cc(/C=C2/SC(=O)NC2=O)ccc1OCc1ccccc1,-9.8%
18,CC[n+]1c(C)sc2cc(C)ccc21,5.7%
19,CC1CCCCN1C(=O)c1ccc(C(=O)N2CCCCC2C)cc1 (centres undefined),5%
20,O=c1cc(O)nc(SCc2ccccc2)n1-c1ccccc1,13.3% and 9.4%

row,Compound,inhibition
1,CCOC(=O)CSc1nc(Nc2ccc3c(c2)OCO3)c2ccccc2n1,85.7% (active)
2,Cc1c(/C=N/NC(=O)c2ccc(O)cc2)c2ccccn2c1C(=O)c1ccc(F)cc1,7%
3,CSc1ncc(Cl)c(C(=O)Nc2c(C)cccc2C)n1,-5.2%
4,Cc1ccccc1NS(=O)(=O)c1cc(OCC(N)=O)c(C)cc1Cl,0.2%
5,COc1ccc(C(=O)Nc2sc3c(c2C(=O)O)CC(C)(C)OC3)cc1,8.8%
6,COC(=O)c1cccc(Cn2c(Cl)c(/C=N/Nc3ccccc3C)sc2=O)c1,10.1%
7,CCc1ccc(N(C(=O)Cn2nnc(-c3ccccc3)n2)C(C(=O)NC2CCCCC2)c2ccccn2)cc1 (centres undefined),5.5%
8,Cc1oc(-c2ccc(Cl)cc2)nc1CS(=O)CC(=O)NCCCN1CCOCC1 (centres undefined),16.6%
9,CCN(CC)c1ccc2cc(C(C)=O)c(=O)oc2c1,-9.9%
10,S=C(NCc1ccncc1)Nc1ccccc1,16.2%
11,COc1ccc(S(=O)(=O)Nc2ccc3c(c2)OCO3)cc1OC,-22.1%
12,Cc1nc2ncnn2c(N2CCN(C(c3ccccc3)c3ccccc3)CC2)c1C,11.8%
13,O=C(/C=C\Nc1ccc2c(c1)OCO2)c1ccccn1,33.4%
14,Cc1csc(Nc2ccccc2C(F)(F)F)n1,-3.5%
15,COc1ccc(N(CC(=O)NC(C)(C)C)C(=O)CCC(=O)Nc2nccs2)cc1,5.1%
16,CCOc1ccc(NC(=O)CC2C(=O)N(c3ccccc3)C(=O)N2CCc2cccs2)cc1 (centres undefined),23.4%
17,Nc1cc(S(=O)(=O)N2CCCCC2)ccc1N1CCOCC1,9.9%
18,Cc1ccc(CN2CCCN(C)CC2)c(C)c1,-3.4%
19,COC(=O)C1CC(Cl)CN1c1ncc(C(F)(F)F)cc1Cl (centres undefined),17.1%
